Experimental data reported in PubChem BioAssay (EPA / NIEHS).
The source made the active and inactive calls. How the source made its calls: active means hit-call score of the fitted dose curve at least 0.9, where 1 is the maximum; inactive means score below 0.9.

Tests used:
Conditions in all cases: mRNA level, 48 h; actives raise or lower the signal
[1] = read-out: Cytochrome P450 3A7 (Homo sapiens) (UniProt P24462); test: LTEA_HepaRG_CYP3A7: Life Technologies and Expression Analysis (LTEA) Assay for CYP3A7 using HepaRG (AID 2283492)
Summary of the method: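 CYP3A7 transcript measured by qRT-PCR (ACTB, GAPDH, POLR2A normalization) after 48 h chemical exposure of HepaRG cells in duplicate. Eight half-log concentrations, maximum 100 uM, 0.5% DMSO vehicle; bidirectional curve fitting against DMSO baseline.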

CYP3A5 (gene 1577) = test: LTEA_HepaRG_CYP3A5: Life Technologies and Expression Analysis (LTEA) Assay for CYP3A5 using HepaRG (AID 2283493)
Summary of the method: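 mRNA induction or loss of CYP3A5 assessed in HepaRG after 48 h dosing, 100 uM top concentration, duplicate wells; TaqMan qRT-PCR with ACTB, GAPDH, POLR2A normalization; 0.5% DMSO as negative control.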

[2] = read-out: Fatty Acid-Binding Protein 1 (FABP1), FABP1 (gene 2168); test: LTEA_HepaRG_FABP1: Life Technologies and Expression Analysis (LTEA) Assay for Fatty Acid-Binding Protein 1 (FABP1) using HepaRG (AID 2283494)
Summary of the method: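 HepaRG, 48 h post-plating switched to serum-free induction medium, then dosed 48 h (duplicate, 8 pts, ≤100 uM, 0.5% DMSO). RNA → Fluidigm TaqMan qRT-PCR, FABP1 normed to ACTB/GAPDH/POLR2A. Bidirectional curve fit vs DMSO.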

[3] = read-out: Cytochrome P450 4A22 (Homo sapiens) (UniProt Q5TCH4); test: LTEA_HepaRG_CYP4A22: Life Technologies and Expression Analysis (LTEA) Assay for Cytochrome P450 4A22 (CYP4A22) using HepaRG (AID 2283495)
Summary of the method: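 Gene expression measured by qRT-PCR against three housekeeping genes (ACTB, GAPDH, POLR2A), with gain or loss fitted relative to 0.5% DMSO vehicle. HepaRG cultures received 48 h chemical treatment, top concentration 100 uM, half-log steps, duplicate wells.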

[4] = read-out: Cytochrome P450 7A1 (Homo sapiens) (UniProt P22680); test: LTEA_HepaRG_CYP7A1: Life Technologies and Expression Analysis (LTEA) Assay for Cytochrome P450 7A1 (CYP7A1) using HepaRG (AID 2283496)
Summary of the method: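 Gene expression endpoint in human HepaRG liver cells treated for 48 h with test chemicals (up to 100 uM, 0.5% DMSO). Values come from bidirectional concentration-response fitting versus DMSO.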

[5] = read-out: Glutathione S-Transferase (GSTA2), GSTA2 (gene 2939); test: LTEA_HepaRG_GSTA2: Life Technologies and Expression Analysis (LTEA) Assay for Glutathione S-Transferase (GSTA2) using HepaRG (AID 2283497)
Summary of the method: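 HepaRG, 48 h dosing, 8-pt half-log CRC from 100 uM, 0.5% DMSO vehicle, n=2; RNA → Fluidigm TaqMan qRT-PCR; GSTA2 vs ACTB/GAPDH/POLR2A; gain/loss fit vs DMSO.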

[6] = read-out: Glutamate-cysteine ligase catalytic (GCLC), GCLC (gene 2729); test: LTEA_HepaRG_GCLC: Life Technologies and Expression Analysis (LTEA) Assay for Glutamate-cysteine ligase catalytic (GCLC) using HepaRG (AID 2283498)
Summary of the method: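 Read-out is GCLC transcript level by Fluidigm-based TaqMan qRT-PCR, normalized to three housekeeping genes and fitted in both directions relative to 0.5% DMSO. Human HepaRG cells received chemicals for 48 h, up to 100 uM.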

[7] = read-out: Glutamate-cysteine ligase regulatory (GCLM), GCLM (gene 2730); test: LTEA_HepaRG_GCLM: Life Technologies and Expression Analysis (LTEA) Assay for Glutamate-cysteine ligase regulatory (GCLM) using HepaRG (AID 2283500)
Summary of the method: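 Human liver HepaRG cultures receive test chemicals for 48 hours at up to 100 uM in 0.5% DMSO. GCLM expression is measured by qRT-PCR and analysed for increases or decreases against vehicle.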

[8] = read-out: Glutathione S-transferase M3 (GSTM3), GSTM3 (gene 2947); test: LTEA_HepaRG_GSTM3: Life Technologies and Expression Analysis (LTEA) Assay for Glutathione S-transferase M3 (GSTM3) using HepaRG (AID 2283501)
Summary of the method: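 GSTM3 transcript levels came from Fluidigm TaqMan qRT-PCR normalized to three housekeeping genes, fitted in both directions against DMSO. HepaRG cultures received chemicals for 48 h in serum-free induction medium (0.5% DMSO), 8 half-log concentrations up to 100 uM, duplicate.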

[9] = read-out: growth arrest and DNA damage 45 (GADD45G), GADD45G (gene 10912); test: LTEA_HepaRG_GADD45G: Life Technologies and Expression Analysis (LTEA) Assay for growth arrest and DNA damage 45 (GADD45G) using HepaRG (AID 2283499)
Summary of the method: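 GADD45G transcript level by qRT-PCR (housekeeping-normalized: ACTB, GAPDH, POLR2A) after 48 h chemical treatment of a single HepaRG lot in serum-free induction medium; eight-point half-log series up to 100 uM in 0.5% DMSO, duplicates, up- or down-regulation scored.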

Measured: AC50

Cytochrome P450 3A7 (Homo sapiens), sequence (P24462 whole entry, looked up): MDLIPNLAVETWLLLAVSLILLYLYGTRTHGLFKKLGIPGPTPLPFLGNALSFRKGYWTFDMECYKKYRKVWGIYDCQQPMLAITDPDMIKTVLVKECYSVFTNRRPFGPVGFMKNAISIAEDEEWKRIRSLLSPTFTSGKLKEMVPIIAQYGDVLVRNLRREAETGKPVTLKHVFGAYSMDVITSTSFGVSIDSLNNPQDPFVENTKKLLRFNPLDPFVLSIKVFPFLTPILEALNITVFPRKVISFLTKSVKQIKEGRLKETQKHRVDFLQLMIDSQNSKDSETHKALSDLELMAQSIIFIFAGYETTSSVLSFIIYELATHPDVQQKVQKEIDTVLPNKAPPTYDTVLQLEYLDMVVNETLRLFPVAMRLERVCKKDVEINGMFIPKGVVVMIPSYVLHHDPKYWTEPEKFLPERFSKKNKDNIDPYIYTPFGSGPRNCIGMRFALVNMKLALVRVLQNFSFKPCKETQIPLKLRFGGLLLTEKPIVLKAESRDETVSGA

CCCCCCCCN(C)CCCCCCCC
not listed: [9]
inactive: all other assays above

OC12N=C(c3ccccc3)SC1Cc1cc(Cl)ccc12 (stereo not given)
inactive: [6] | [8]
active: [1] 59 µM | CYP3A5 (gene 1577) 8.12 µM | [2] 34.4 µM | [3] 63.2 µM | [4] 9.92 µM | [5] 30 µM | [9] 2.05 µM

COc1ccc2cc(S(=O)(=O)N[C@H](CC(=O)N[C@H](Cc3ccc(CN4[C@H](C)CCC[C@@H]4C)cc3)C(=O)N(C)C(C)C)c3ccc4c(c3)OCO4)ccc2c1
active: [1] 25.2 µM | CYP3A5 (gene 1577) 22.1 µM | [2] 12.1 µM | [5] 81.6 µM | [6] 56.4 µM | [7] 78 µM | [8] 22.5 µM
inactive: [4] | [9]

Cc1oc2c(NC(=O)c3c(Cl)cccc3Cl)cccc2c1C(C)(C)O
active: [1] 31.6 µM | [2] 62.1 µM | [3] 31.5 µM | [4] 57.3 µM | [5] 38.2 µM | [6] 68.7 µM | [8] 34.4 µM
inactive: CYP3A5 (gene 1577) | [9]

O=C(O)Cn1c(=O)n(Cc2ccc(Br)cc2F)c(=O)c2ccc(Cl)cc21
not listed: [1] | [3] | [9]
inactive: all other assays above

NC(=O)c1nc(-c2cccc(-c3cc(F)ccc3OCC(F)(F)C(F)(F)F)c2)n[nH]1
active: [2] 50 µM
not listed: [3] | [9]
inactive: all other assays above

Oc1ccc2ccccc2c1
not listed: [3] | [9]
inactive: all other assays above

Clc1cc(Cl)c2c(c1)N=C1CCCCCN1C2
active: [1] 7.11 µM
not listed: [3] | [7]
inactive: all other assays above

O=C(Nc1ccc(Cl)cc1)Nc1ccc(Cl)c(Cl)c1
active: [2] 16.7 µM | [4] 26 µM | [5] 27.2 µM
inactive: CYP3A5 (gene 1577) | [7] | [8]

C[C@]12CC[C@@H]3c4ccc(O)cc4CC[C@H]3[C@@H]1CC[C@H]2O
inactive: CYP3A5 (gene 1577) | [4] | [5] | [6] | [8]
active: [2] 74.3 µM

CN(C)c1ccc(C(=C2C=CC(=[N+](C)C)C=C2)c2ccc(N(C)C)cc2)cc1
active: CYP3A5 (gene 1577) 24.6 µM | [2] 2.76 µM | [4] 4.38 µM | [5] 4.31 µM | [6] 20.1 µM | [7] 95.3 µM | [8] 7.35 µM

Cc1cc2c(cc1C(F)(F)F)N(C(=O)Nc1ccc(Oc3cccnc3C)nc1)CC2
active: CYP3A5 (gene 1577) 73.1 µM | [2] 11.6 µM | [4] 46 µM | [5] 26 µM | [6] 60.7 µM
inactive: [1] | [9] | [8]

c1ccc2ccccc2c1
not listed: [3] | [9]
inactive: all other assays above

CCOC(=O)O[C@H](C)OC(=O)c1ccc2c(c1)cc(C(=O)NC1CCN(C(C)C)CC1)n2Cc1cc(-c2ccc(Cl)s2)on1
not listed: [3] | [7] | [9]
inactive: all other assays above

O=CCCCC=O
not listed: [3] | [7]
inactive: all other assays above

Cc1cn([C@H]2C[C@H](N=[N+]=[N-])[C@@H](CO)O2)c(=O)[nH]c1=O
not listed: [3] | [7] | [9]
inactive: all other assays above

O=C1CCC(C2CCCCC2)CC1
not listed: [3] | [7] | [9]
inactive: all other assays above

Cc1occc1C(=O)Nc1ccc(C(=O)N2CCC(F)(F)/C(=C\C(=O)N3CCC(N4CCCCC4)CC3)c3ccccc32)cc1
active: [4] 17.2 µM | [5] 52 µM | [8] 31.2 µM
not listed: [3] | [7]
inactive: all other assays above

CCCOC(=O)c1cc(O)c(O)c(O)c1
inactive: [1] | CYP3A5 (gene 1577) | [5] | [6] | [8]
active: [2] 30.1 µM | [4] 17.9 µM

Cc1ccc2oc(CN(Cc3ccccc3)C(=O)Nc3c(F)cc(F)cc3F)c(-c3ccc(Cl)cc3)c2c1
active: [1] 11.1 µM | [2] 13 µM | [4] 5.31 µM | [5] 44.2 µM | [7] 44.2 µM
inactive: CYP3A5 (gene 1577) | [6] | [8]

c1ccc(C[n+]2cccc3ccccc32)cc1
active: [1] 31.7 µM | [2] 31.7 µM | [4] 33.7 µM | [5] 75 µM | [6] 85.9 µM | [7] 62.7 µM
inactive: CYP3A5 (gene 1577) | [8]

Cc1ccc(C(C)C)cc1
not listed: [3] | [7] | [9]
inactive: all other assays above

CCO[Si](CCCNC(N)=O)(OCC)OCC
not listed: [3] | [9]
inactive: all other assays above

O=C(OCCCCCCOC(=O)c1ccccc1)c1ccccc1
not listed: [3] | [7] | [9]
inactive: all other assays above

COc1cc(C(=O)NC2CCN(C)CC2)ccc1Nc1ncc2c(n1)N(C1CCCC1)CC(F)(F)C(=O)N2C
inactive: CYP3A5 (gene 1577)
active: [2] 6.44 µM | [3] 3.23 µM | [4] 8.23 µM | [5] 12 µM | [6] 21.3 µM | [9] 85.6 µM | [8] 3.73 µM

CC(=O)N1CCN(c2ccc(OC[C@H]3CO[C@](Cn4ccnc4)(c4ccc(Cl)cc4Cl)O3)cc2)CC1
active: CYP3A5 (gene 1577) 50 µM | [2] 12.7 µM | [4] 12.9 µM | [5] 11.3 µM | [6] 65.5 µM | [8] 22.7 µM
inactive: [9]

CO[C@H]1/C=C/O[C@@]2(C)Oc3c(C)c(O)c4c(O)c(c(/C=N/N5CCN(C)CC5)c(O)c4c3C2=O)NC(=O)/C(C)=C\C=C\[C@H](C)[C@H](O)[C@@H](C)[C@@H](O)[C@@H](C)[C@H](OC(C)=O)[C@@H]1C
inactive: [6] | [9] | [7] | [8]
active: [2] 0.486 µM | [4] 1.62 µM | [5] 0.379 µM

CC1=CC(=O)/C(=C(/C)O)C(=O)O1
not listed: [3] | [7] | [9]
inactive: all other assays above

Oc1ccccc1
not listed: [3] | [7] | [9]
inactive: all other assays above

CN1C(=O)N(c2ccccc2Br)Cc2cnc(Nc3ccc4c(c3)OCC(CO)O4)nc21 (stereo not given)
inactive: [7] | [8]
active: [1] 50 µM | CYP3A5 (gene 1577) 82.1 µM | [2] 58.8 µM | [4] 72.8 µM | [5] 78 µM | [6] 65.8 µM

O=c1c(-c2ccc(O)cc2)coc2cc(O)cc(O)c12
not listed: [3] | [7] | [9]
inactive: all other assays above

CCN(Cc1cccnc1)C(=O)c1cccc(Cl)c1[C@]1(C)C(=O)N(Cc2ccc(OC)cc2OC)c2ccc(Cl)cc21
inactive: CYP3A5 (gene 1577) | [8]
active: [1] 24.1 µM | [2] 22.3 µM | [4] 22.3 µM | [5] 25.8 µM | [6] 22.4 µM

CCCCCCCCCC(=O)O
not listed: [3] | [9]
inactive: all other assays above

CCCC(=O)OCCC(C)C
not listed: [3] | [9]
inactive: all other assays above

Cc1cc(F)ccc1-c1cc(N2CC[C@@H](O)[C@H]2CO)ncc1N(C)C(=O)C(C)(C)c1cc(C(F)(F)F)cc(C(F)(F)F)c1
active: [2] 13.9 µM | [4] 20 µM | [5] 10.4 µM | [6] 75.4 µM | [9] 20.1 µM
inactive: [1] | CYP3A5 (gene 1577) | [8]

C[C@]12CC[C@@H]3c4ccc(O)cc4CC[C@H]3[C@@H]1CCC2=O
inactive: [5] | [6] | [9] | [7] | [8]
active: [2] 30.8 µM

O=C(O)c1ccccc1-n1cc(C(=O)O)c(=O)c2cc(Nc3c(F)cc(F)cc3Cl)c(Cl)cc21
active: [1] 3 µM
not listed: [3] | [7] | [9]
inactive: all other assays above

Cc1c2ccccc2c(C)c2c1ccc1ccccc12
active: [1] 30.3 µM | CYP3A5 (gene 1577) 11.9 µM | [2] 50 µM | [4] 65.9 µM | [5] 39.4 µM
inactive: [6] | [9] | [8]

CCCCCCCCOc1ccc(C(=O)c2ccccc2)c(O)c1
not listed: [3] | [7]
inactive: all other assays above

c1ccc2n[nH]nc2c1
inactive: CYP3A5 (gene 1577) | [2] | [4] | [5] | [6] | [8]

O=C(O)c1ccccc1C(=O)OCc1ccccc1
active: [2] 28.1 µM
not listed: [3] | [7] | [9]
inactive: all other assays above

OCCO
not listed: [3] | [4] | [7]
inactive: all other assays above
